Mcl1 Noxa PPI – Mcl-1/Noxa interaction inhibition; Q07820; TR-FRET Mcl-1/Noxa peptide binding, 2 h; inhibition, % at 21.7 µM; hit rate 1.5% among 220,000; AID 1022;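 active = compounds that cut the protein-peptide binding signal by more than 50% relative to plate controls in a single-dose test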;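 note: His-tagged Mcl-1 with rhodamine Noxa BH3 peptide and terbium anti-His antibody; 0% = Mcl-1 plus Noxa peptide wells and 100% = peptide-only wells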
Target sequence (Q07820 whole entry, looked up): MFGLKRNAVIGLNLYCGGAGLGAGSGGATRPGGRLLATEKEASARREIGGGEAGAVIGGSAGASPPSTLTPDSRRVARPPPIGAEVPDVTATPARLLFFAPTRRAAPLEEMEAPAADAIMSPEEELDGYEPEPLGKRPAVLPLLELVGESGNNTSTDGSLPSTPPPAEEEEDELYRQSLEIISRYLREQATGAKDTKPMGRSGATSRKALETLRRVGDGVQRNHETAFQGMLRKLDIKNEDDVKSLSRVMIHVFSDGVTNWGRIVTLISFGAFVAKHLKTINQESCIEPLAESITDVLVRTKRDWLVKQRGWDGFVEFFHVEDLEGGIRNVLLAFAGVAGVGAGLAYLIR
14-3-3 Bad PPI – disrupts binding of bovine 14-3-3 zeta to phospho-Bad peptide. P63103. TR-FRET 14-3-3zeta/Dy647-pBad peptide displacement, 1 h. inhibition, % at 21.7 µM. hit rate 0.71% among 220,000;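 active = inhibition above about 70%, limit read from the data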;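 note: 0% = full 14-3-3 plus peptide FRET controls and 100% = background without 14-3-3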
Target sequence (P63103 whole entry, looked up): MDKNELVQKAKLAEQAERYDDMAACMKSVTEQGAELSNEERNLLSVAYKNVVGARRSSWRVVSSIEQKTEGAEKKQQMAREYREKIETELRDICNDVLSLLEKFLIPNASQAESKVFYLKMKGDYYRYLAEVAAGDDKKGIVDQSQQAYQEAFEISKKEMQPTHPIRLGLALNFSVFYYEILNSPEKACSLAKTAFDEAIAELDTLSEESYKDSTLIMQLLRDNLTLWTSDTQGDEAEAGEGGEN
Pf gamet viab – inhibitors of late stage P. falciparum gametocyte viability; inhibition, % at 10.9 µM; hit rate 0.065% among 150,000; P. falciparum stage V gametocytes, ATP luminescence, 24 h;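 active = inhibition above the mean plus 3 SD of compounds within the control limits, set per campaign, cut at about 38% in these data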;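 note: 0% = DMSO wells and 100% = medium only without gametocytes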
eIF4E-4G inh – blocks eIF4E binding to eIF4G; hit rate 0.37% among 220,000; P63073+Q04637; inhibition, % at 21.7 µM; TR-FRET eIF4E-eIF4GI(517-606) binding, 2 h;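 active = inhibition above about 30%, limit read from the data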;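 note: 0% = full FRET control wells and 100% = background wells lacking eIF4GI fragment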
Mcl1 Bid PPI – Mcl-1/Bid interaction inhibition | TR-FRET Mcl-1/Bid-Dy647 peptide binding, 1536-well | inhibition, % at 21.7 µM | hit rate 0.97% among 220,000 | AID 1021 | Q07820;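 active = compounds that cut the binding signal by more than half at the single screening dose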;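 note: His-tagged Mcl-1 with europium anti-His antibody binding Bid BH3 peptide; 0% = Mcl-1 plus peptide wells and 100% = peptide-only wells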
Mcl-1 Bim block – inhibitors of Bim-Mcl-1 interaction, human. hit rate 0.1% among 190,000. inhibition, % at 10 µM. Q07820. Bead-based flow cytometry, Bim peptide-Mcl-1 binding. AID 1009; in the data active = inhibition above about 40%;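 note: 0% = no compound tracer wells and 100% = peptide blocker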
Active calls of the source: *; / = no result shown; [ ] = another dose, or the depositor's remark. Only some compounds are listed: those with a hit (about 2.7% of all), similar ones and a draw of the others.

SMILES	Mcl1 Noxa PPI	14-3-3 Bad PPI	Pf gamet viab	eIF4E-4G inh	Mcl1 Bid PPI	Mcl-1 Bim block
O=C(CSc1nc2ccccc2s1)NC(=O)NCc1ccco1	54.5*	12.4	-14.1	-1.7	-24.7	-2.0
N#Cc1ccc(-c2ccccc2)nc1SCC(=O)c1cc2ccccc2oc1=O	20.6	20.2	/	-26.6	64.2*	-3.0
CN1CCN(C(=S)c2ccc(Cl)cc2)CC1	2.2	-17.0	/	11.2	-70.0	3.0
CCn1c(SCC(=O)NCc2ccco2)nc2ccccc2c1=O	17.0	-0.1	9.6	-4.2	-47.5	1.0
Cc1ccccc1N1CCN(Cc2c[nH]c3ccccc23)CC1	5.1	70.5*	/	-6.1	13.6	-134.0
O=[N+]([O-])c1cccc(-c2nnc(-c3ccc4c(c3)OCO4)o2)c1	62.2*	43.3	-11.6	-3.5	60.1*	1.0
O=C(NNC(=O)c1ccccc1Cl)c1cc2cc(OC(F)(F)F)ccc2[nH]1	-0.3	4.6	-18.6	2.8	4.1	/
CN(C)c1ccc(/C=C2\N=C(c3ccc(Cl)c([N+](=O)[O-])c3)NC2=O)cc1	72.6*	56.9	13.0	11.2	39.9	0.0
O=C(Cc1cccs1)Nc1nnc(Cc2ccccc2)s1	82.1*	-14.2	/	17.2	-38.8	-17.0
CCOc1nsc(OCC)n1	59.3*	1.0	/	1.7	-4.5	/
CC(Cc1c[nH]c2ccccc12)C(=O)O (configuration not stated)	56.6*	51.6	/	9.9	-71.6	2.0
Oc1c(Cl)cc(Cl)cc1CNn1cnnc1	15.0	-2.6	16.7	0.6	-44.7	-3.0
C/C(=N\NC(=O)c1ccccc1NC(=O)c1ccc(Cl)cc1)c1ccncc1	14.8	-13.0	-3.3	-0.5	1.0	0.0
COc1ccc(NC(=O)COC(=O)c2c3c(nc4ccccc24)CCCC3)cc1Cl	11.2	-5.4	-0.7	-4.2	-10.2	-1.0
COc1ccc(CNC(=O)OCCN2CCN(Cc3ccccc3)CCC2=O)cc1	8.8	-4.2	3.0	-2.5	22.2	-1.0
O=C(CSc1nc(C2CC2)nc2ccccc12)N1c2ccccc2Sc2ccccc21	-13.0	1.1	25.6	-31.9	-20.2	-1.0
Cc1cccc(Nc2nnc(SCC(=O)NC3CCCc4ccccc43)s2)c1C (configuration not stated)	16.0	1.8	-1.3	3.4	1.4	-4.0
CN=c1scc(-c2ccccc2F)n1/N=C/c1ccc(O)c(O)c1O	57.6*	7.6	-8.5	12.2	-38.5	-1.0
CCN(CC)C(=O)CN(C)S(=O)(=O)c1cccc2nsnc12	-7.3	-8.1	/	0.2	75.6*	-1.0
COc1ccccc1NC(=O)c1c(N=Cc2cccc([N+](=O)[O-])c2)cnn1C	8.4	-1.7	12.1	45.8*	-4.5	/
O=c1oc2ccccc2cc1-c1csc(NN=C2CCCCC2)n1	7.4	-9.0	/	1.5	-45.4	3.0
O=C1CC(=O)N(Cc2ccco2)C(=O)N1	13.8	59.7	6.9	31.3*	-47.4	-1.0
CC(C)CCn1c(S(=O)(=O)O)nc2ccccc21	14.7	75.4*	/	-1.4	8.0	0.0
CN(C)S(=O)(=O)c1c(Cl)cccc1Cl	10.1	81.0*	/	-8.7	-2.8	0.0
Nc1c(C(=O)NCc2ccc3c(c2)OCO3)nnn1Cc1ccc(Br)cc1	-1.7	10.4	16.9	-1.8	-35.7	/
SMILES	Mcl1 Noxa PPI	14-3-3 Bad PPI	Pf gamet viab	eIF4E-4G inh	Mcl1 Bid PPI	Mcl-1 Bim block
COc1ccccc1N1CCN(C(=O)c2ccc3nc(-c4ccco4)c(-c4ccco4)nc3c2)CC1	63.1*	-8.7	-1.1	7.4	-44.8	-5.0
COc1ccc(NC(=O)c2cc([N+](=O)[O-])ccc2O)cc1	22.4	-2.0	-0.1	-1.9	-2.0	1.0
CNc1sc(C(=O)c2ccccc2F)c(N)c1-c1nc2ccccc2s1	85.9*	5.4	12.8	-4.4	-33.2	0.0
Cc1cc(C(C)(C)C)ccc1NC(=O)CC(C)(C)CC(=O)O	7.3	7.1	-32.6	-3.7	6.9	/
COc1cc(-c2nc(-c3ccccc3)c(-c3cccs3)[nH]2)cc(OC)c1O	54.7*	-2.5	/	7.1	-29.2	4.0
O=C(NC1CCCC1)c1ccc2nc(-c3ccco3)c(-c3ccco3)nc2c1	100.6*	-5.8	/	15.3	28.7	4.0
O=C(CC1Sc2ccccc2NC1=O)Nc1ccccc1[N+](=O)[O-] (configuration not stated)	2.2	8.9	-10.1	3.4	-3.9	-1.0
O=C(NCCO)c1ccc2nc(-c3ccco3)c(-c3ccco3)nc2c1	92.2*	-4.3	/	6.2	-28.0	14.0
Cc1ccnc(NC(=O)COC(=O)c2ccc(F)cc2F)n1	31.0	6.1	-6.6	14.4	-1.8	/
CCOc1ccc(NC(=O)COc2ccc(C(=O)NCCc3ccccc3)cc2)cc1	-22.1	72.1*[fluorescence artefact?]	0.5	-0.7	-14.3	12.0
O=C(NCCc1ccccc1)N1CCCC(CNS(=O)(=O)Cc2ccccc2)C1 (configuration not stated)	54.3*	-6.5	22.2	-2.6	10.1	0.0
COc1ccc(/C=C2\SC(=O)N(CC(=O)NNC(=O)c3ccccc3O)C2=O)cc1	52.6*	62.0	-8.7	8.0	48.4	-2.0
Cc1nc(S/C(=C\c2ccc(-c3ccc(C(=O)O)c(Cl)c3)o2)C(=O)O)n[nH]1	92.5*	86.0*	-7.5	9.6	54.5*	/
Cc1ccccc1NC(=O)Cn1nnc2sc3c(c2c1=O)CC(C)(C)OC3	5.8	3.7	8.9	1.9	-4.8	/
O=C(N[C@@H]1CCC(=O)N(CC[C@H](Sc2ccccc2)c2ccccc2)CC1)OCc1ccccc1	/	/	3.4	/	/	/
Cc1ccc(/C=N/NC(=O)CNC(=O)Cc2ccccc2)o1	-4.3	0.8	/	-1.1	-13.1	-3.0
COc1cccc(N=c2oc3ccc(OC)cc3cc2-c2nc3ccccc3[nH]2)c1	-250.1	78.6*[fluorescence artefact?]	-25.5	-11.7	-182.3	0.0
CC(C)(C)c1cc(CN2CCN(CCO)CC2)cc(C(C)(C)C)c1O	28.4	20.6	/	4.1	62.3*	-4.0
COC(=O)CN1CCN(C(c2ccccc2)c2ccccc2)CC1	-9.5	-1.0	-12.5	-3.3	-20.1	-2.0
O=C(CCS(=O)(=O)c1cccc2nsnc12)NCc1ccccc1Cl	3.5	8.9	-0.1	32.9*	-2.4	-3.0
Cc1ccc(C(=O)N[C@H](C(=O)OCc2cc(=O)n3c(n2)sc2ccccc23)C(C)C)cc1	57.5*	-3.5	/	0.4	-8.8	-3.0
Cc1ccc([N+](=O)[O-])cc1NC(=O)Cc1cccs1	55.6*	56.0	-11.9	37.0*	-21.5	0.0
CC(C)OC(=O)Cn1nc(C(c2ccccc2)c2ccccc2)oc1=O	/	/	19.5	/	/	/
O=C(O)CCC(=O)N1N=C(c2ccco2)CC1c1cccs1 (configuration not stated)	-8.0	7.5	-9.8	8.3	-58.6	-16.0

Screening results deposited in PubChem BioAssay by several laboratories.
